Screening results from PubChem BioAssay.
VDR inhibitor: inhibitors of human vitamin D receptor; VDR-SRC2-3 peptide fluorescence polarization, 2 h; Potency, µM, for inactives: max response, negative = inhibition, usual class: inhibitors; 400,000 compounds, 0.93% hits; P11473; further: potency means the concentration at half of the fitted maximal effect; on the % scale 0 is the no-effect control and ±100 the full control effect
Target sequence (P11473 whole entry, looked up): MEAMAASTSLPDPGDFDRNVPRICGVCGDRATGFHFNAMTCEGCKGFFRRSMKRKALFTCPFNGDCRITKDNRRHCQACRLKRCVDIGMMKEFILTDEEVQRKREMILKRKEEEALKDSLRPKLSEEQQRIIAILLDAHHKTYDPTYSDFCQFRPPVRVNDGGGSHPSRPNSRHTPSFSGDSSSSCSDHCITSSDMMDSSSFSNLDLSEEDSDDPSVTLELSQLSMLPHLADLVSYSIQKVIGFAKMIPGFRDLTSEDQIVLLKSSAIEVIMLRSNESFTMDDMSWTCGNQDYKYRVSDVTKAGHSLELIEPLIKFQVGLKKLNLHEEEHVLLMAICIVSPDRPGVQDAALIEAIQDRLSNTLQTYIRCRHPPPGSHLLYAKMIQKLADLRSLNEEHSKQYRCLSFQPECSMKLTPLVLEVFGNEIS
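Reagent solutions, kept cold and dark, are dispensed first; compounds are then pinned in at 23 nl, plates briefly spun, and incubated 2 h at ambient temperature. Inhibition of VDR–SRC2-3 peptide binding is read by fluorescence polarization.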
RGS12 GoLoco inh: inhibitors of human Gai1-RGS12 GoLoco interaction (red fluorophore); Gai1:RGS12 GoLoco peptide FP, rhodamine, 10 min; Potency, µM (top dose mostly 61.6 µM), for the others: top-dose activity, negative = inhibition, hits mostly inhibitors; 230,000 compounds, 0.44% hits; active means well fitted inhibition curve with a large enough effect, not every such curve was filed as active; inactive means no such curve, though single readings can be large or run the other way; further: potency means the concentration at half of the fitted maximal effect; on the % scale 0 is the no-effect control and ±100 the full control effect; nearly all actives have a fitted effect of over 30% in size
HTT ATP protect: cytoprotection in Huntington HTT-Q103 PC12 cell model; PC12 HTT-Q103 induced, cytoprotection, ATP luminescence, 40 h; Potency, µM (highest dose often 56.4 µM), without a hit: cytoprotection (ATP increase), most hits filed as activators; 230,000 compounds, 0.14% hits; further: potency means the concentration at half of the fitted maximal effect; % of control where 0% means no effect; nearly all actives have a fitted effect of over 45% in size
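Stable PC12 Q103-GFP cells in serum-supplemented, phenol red-free DMEM; induction by tebufenozide at 100 nM final; compound dose series; cell viability quantified luminescently from ATP.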
JMJD2E inh: inhibitors of human JMJD2E histone demethylase; AID 2147; 230,000 compounds, 1.6% hits; JMJD2E catalytic domain, FDH-coupled NADH fluorescence (FDH is formaldehyde dehydrogenase); B2RXH2; Potency, µM (titrated, usually from 57.1 µM), for the others: top-dose activity change, negative = inhibition, usual class: inhibitors; active means well fitted inhibition curve with a large enough effect, not every such curve was filed as active; inconclusive means small, poorly fitted or top-dose-only effect, or another doubt; inactive means no such curve, though single readings can be large or run the other way;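 further: potency means the concentration at half of the fitted maximal effect; 0% = wells with enzyme and -100% = buffer wells without enzyme; nearly all actives have a fitted effect of over 50% in size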
HttQ103 aggreg: mutant huntingtin aggregation inhibition; Potency, µM (top dose mostly 46.1 µM), inactives show at the highest dose activity change, negative = inhibition, hits mostly inhibitors; 220,000 compounds, 1.1% hits; AID 1688; PC12 HttQ103-GFP aggregates, Acumen cytometry, 40 h; further: potency means the concentration at half of the fitted maximal effect; on the % scale 0 is the no-effect control and ±100 the full control effect; nearly all actives have a fitted effect of over 60% in size
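Aggregate formation scored by laser-scanning cytometer (488 excitation, 500–530 emission) in lysed PC12 cells expressing Q103-GFP after 100 nM tebufenozide induction; library tested in dose series, with ATPLite reagent added in the multiplex.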
FBPA coupling cs: counter-screen for Giardia aldolase inhibitors: coupling enzyme system; coupling enzyme system counterscreen, AmpLite Red fluorescence; activity change, negative = inhibition, % at 58.2 µM, hits read low; 290,000 compounds, 0.67% hits; AID 2472; in the data active means activity change below about -30%; further: on the % scale 0 is the no-effect control and ±100 the full control effect
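Counterscreen lacking aldolase: glyceraldehyde-3-phosphate coupling-enzyme reagent preincubated 10 min at RT with compound (at 57.5 uM final), then substrate/coupling system with AmpLite Red added; fluorescence read at 525/598 nm after 20 min RT.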
The depositor's hits bear a star; u = inconclusive; x = no result shown; ! = not confirmed by another sample; [ ] = another dose, or the depositor's remark. Shown are actives, neighbours in structure and some others; about 2.3% of the full set was active somewhere. Unless noted, the call rests on the fitted dose curve; in most records, active means well fitted curve in the direction sought with a large enough effect; inconclusive means small, poorly fitted or top-dose-only effect, or another doubt; inactive means no such curve, though single readings can be large; an effect the other way counts as inactive or inconclusive.

SMILES	VDR inhibitor	RGS12 GoLoco inh	HTT ATP protect	JMJD2E inh	HttQ103 aggreg	FBPA coupling cs
Oc1c(Br)cc(Cl)cc1C=Nc1ccc(N2CCOCC2)cc1	u	217%	32%[10 µM]	6%	17%[9.22 µM]	-8
COc1ccccc1C(=O)Nc1cccc(C(=O)OCc2cc(=O)n3c4c(sc3n2)CCCC4)c1	-1%	x	x	x	x	x
CCCCCC(=O)NNC1CC(=O)N(c2ccccc2)C1=O (centres undefined)	-11%	3%	25%[10 µM]	2%	3%[9.22 µM]	-1
O=C(c1ccccc1NS(=O)(=O)c1ccc([N+](=O)[O-])cc1[N+](=O)[O-])N1O[C@@H]2C=C[C@H]1C2	45µM*	x	x	x	x	x
O=C1C=C(Nc2ccccc2C(=O)O)c2ccccc2C1=O	u	1%	-1%[10 µM]	u	-12%[9.22 µM]	-49*
C#CC[N+](C)(C)CCCCCCCC	14%	-1%	-12%[10 µM]	11%	8.9µM*	-3
Cc1ccc(OCCNS(=O)(=O)c2ccc(N3CCCC3=O)cc2)cc1C	6%	5%	-16%	0%	u	2
CCOC(=O)Cc1csc(Nc2ccc(Cl)cc2)n1	u	10%	5%[1.9 µM]	-4%	-7%	1
CC/C=C\C/C=C\C/C=C\C/C=C\C/C=C\C/C=C\CCC(=O)O	32µM*!	-5%	11%	1%	29%	0
O=C1c2ccccc2C(=O)C12OC2c1cccc2ccccc12 (centres undefined)	13µM*	-2%	-5%[10 µM]	u	35µM*	-58*
COc1ccc(-n2ncc3c2ncn2nc(-c4ccc(OC)c(OC)c4)nc32)cc1	20%	x	x	x	x	x
CCOc1ccc(C(=O)/C=C/c2cc(OC)c(OC)c(OC)c2)cc1	u	9%	u	u	-5%[9.22 µM]	-2
N#Cc1cc(O)c(-n2nnc3ccccc32)cc1C#N	3%	2%	x	-8%	5%	4
COc1ccc2c(C)c(CCC(=O)NCc3ccc(Cl)cc3)c(=O)oc2c1C	1%	x	x	x	x	x
CCN1/C(=C/c2ccc3cc(C)cc(C)c3[n+]2CC)Sc2cc(C)ccc21	0%	129%	-50%[10 µM]	u	u	1
O=C(NNC(=O)c1cc2cc(Br)ccc2oc1=O)c1ccc(O)cc1O	-14%	35%	u	u	35µM*	3
c1coc(-c2nc3ccccc3nc2-c2ccco2)c1	u	-13%	-47%	u	11%	-38*
Cc1[nH]c2ccccc2c1C1=CC(=O)C=CC1=O	28µM*	x	x	x	x	x
COc1ccccc1NS(=O)(=O)c1cc(NC(=O)c2cc[n+]([O-])cc2)ccc1N1CCCC1	-30%	-11%	-24%	u	3%	0
S=c1nc2c(n[nH]1)c1ccccc1n2CCc1ccccc1	79µM*	x	x	x	x	-2
CC(C)(C)c1ccc(CNc2ccc([N+](=O)[O-])cn2)cc1	6%	6%	-14%[10 µM]	4%	u	1
CC(C)(C)N=Cc1c(O)ccc2oc3c(c12)CCCC3	-3%	x	x	x	x	1
O=c1c(C(c2ccc(F)cc2)c2c(O)nc3n(c2=O)CCS3)c(O)nc2n1CCS2	u	-9%	1%[10 µM]	-9%	-4%[9.22 µM]	6
CCCCN=C1NN=C(c2cc3ccccc3o2)CS1	-20%	23%	x	25µM*	11%	4
Nc1cc2ccncc2c2ccccc12	-5%	8%	20%[10 µM]	u	0.35µM*	-21
SMILES	VDR inhibitor	RGS12 GoLoco inh	HTT ATP protect	JMJD2E inh	HttQ103 aggreg	FBPA coupling cs
CCOC(=O)c1cnc2sc3c(n2c1=O)CCCC3	11%	34%	-12%[10 µM]	u	8.9µM*	-1
COc1ccc(C2CC2/C(=N/O)c2ccccc2)cc1 (centres undefined)	20µM*	5%	2%[10 µM]	5%	-6%	5
Cc1ccc(S(=O)(=O)n2c([N+](=O)[O-])cnc2C)c(C)c1C	45µM*	9%	19%[10 µM]	u	2%	0
O=C(CC1SC(=O)N(c2ccccc2)C1=O)Nc1ccccc1 (centres undefined)	22µM*	70%	-15%	-6%	30%	2
CCOc1ccc(CNC(=O)COc2cc(=O)n(C)c3ccccc23)cc1	-15%	x	x	x	x	x
O=C1C=CC2(C=C1)O[C@H](Cc1ccccc1)[C@@H](Cc1ccccc1)O2	14µM*	x	x	x	x	x
CCCCCCCCCCCCCCCC[N+](C)(C)CC	-5%	x	-98%	x	14µM*	x
CCOc1cc(/C=C2/COc3ccccc3C2=O)ccc1OCC(=O)N(C)C	u	-8%	u	-6%	2%	-1
Cc1c(N=Nc2ccc(O)cc2)c(=O)n(-c2ccccc2)n1C	-2%	9%	-17%	1%	-12%	2
NS(=O)(=O)c1cccc(NC(=O)c2cccs2)c1	25µM*	5%	6%[10 µM]	10%	-9%[9.22 µM]	0
Nc1cnccc1C(=O)O	u	-77%	-36%	0.63µM*	8%	-51*
COc1ccc(N2CCN(C(=O)c3ccc(NS(=O)(=O)c4ccc(F)c(F)c4)cc3)CC2)cc1	-1%	0%	-13%[10 µM]	-8%	10µM*	3
COc1ccccc1-c1nc(C(N)=O)c2[nH]c(=O)n(-c3cccc(C)c3)c2n1	10%	11%	14%	u	9%	4
CCN(CC)C(=O)COCc1cc(-c2ccc3c(c2)OCO3)on1	-20%	x	x	x	x	0
CC(C)(C)n1nnnc1C(c1cccs1)N(Cc1ccc(Cl)cc1)CC1CCCO1 (centres undefined)	5%	-7%	-47%	4%	14µM*	0
Cc1oc(CC(C)C)cc1C(=O)NCCCC(=O)O	-23%	17%	5.6µM*	-11%	u	0
CC1CCCC(NC(=S)NC(=O)c2ccco2)C1C (centres undefined)	-18%	x	x	x	x	x
CC(C)(C)CN1CCNC(=O)C1CC(=O)N1CCN(c2ccccc2)CC1 (centres undefined)	-5%	-4%	-10%[10 µM]	u	-11%[9.22 µM]	-38*
FC(F)Oc1ccc(/C=N/n2c(Cc3ccc(Br)cc3)n[nH]c2=S)cc1	79µM*	x	x	x	x	-1
